# Data as given in PubChem BioAssay (NCI).
# Values joined by “and” are separate entries in the source; they are usually repeats but may differ in a detail not shown here. Equal values may be shown once. About 83,000 compounds went through this panel and 20% of them were active in at least one assay; those are over-represented in the sample as a whole.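 Activity criterion: percent growth below 10, measured after cells in 96-well plates were exposed to a single compound concentration for 48 hours.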 Active and inactive are the calls of the source.
# System: OVCAR-4 ovarian
# Test: NCI-60 one-dose screen, 48 h (100 = growth as untreated, 0 = no growth, -100 = all killed)
# Settings: 100 µM
row,Compound,growth
1,O=C(Nc1cccc(Br)c1)Oc1cccc2cccnc12,-4.65% (active)
2,O=C(O)c1c(Cl)c(Cl)c(Cl)c(Cl)c1-c1c2cc(I)c(=O)c(I)c-2oc2c(I)c(O)c(I)cc12,53.2% (inactive)
3,CN(C)C(=O)c1ccc(SC(=S)NCc2ccccc2)cc1,43.8% (inactive)
4,COc1ccc(-c2cscc2N)cc1,45.3% (inactive)
5,O=C(Nc1c(Cl)cccc1Cl)Oc1cccc2cccnc12,14.5% (inactive)

# System: SK-OV-3 ovarian
# Test: as above
# Settings: 10 µM unless noted
row,Compound,growth
1,CC(=O)ON=C1C=CC(=C(C#N)c2ccccc2)C=C1,55.7% (inactive)
2,O=C1C=CC(=O)N1C1c2ccccc2-c2ccccc21,96.5% (inactive)
3,COC(=O)c1nc(=S)[nH]c(C(=O)OC)c1C(=O)c1ccc2ccccc2c1,101% (inactive)
4,O=C(Nc1ccccc1)Oc1c(Cl)c(Cl)c(Cl)c(Cl)c1Cl,102% (inactive) and 90.5% (inactive)
5,COc1ccc(-c2cscc2N)cc1,80.2% [100 µM] (inactive)
6,O=C1N[C@H]2[C@H](CS[C@H]2CCCCC(=O)N(CCP(c2ccccc2)c2ccccc2)CCP(c2ccccc2)c2ccccc2)N1,111% (inactive)
7,CCCCCCCCCCCCCCNCc1ccccc1,97.8% (inactive)
8,CC(C)(C)CC(C)(C)c1ccc(OCCSC(=N)N)cc1,89.6% (inactive)
9,Cc1ccnc(NC(c2ccccc2)c2ccc3cccnc3c2O)c1 (configuration not stated),57.5% (inactive)
10,CNC(=O)N/N=C/c1ccc([N+](=O)[O-])o1,109% (inactive)
11,O=Nc1ccccc1N=O,116% (inactive)
12,O=C(/C=C\c1ccccc1)N1c2ccccc2CC1c1c[nH]c2ccccc12 (configuration not stated),60.5% (inactive)
